Test in all cases: NCI-60 one-dose screen, 48 h (100 = growth as untreated, 0 = no growth, -100 = all killed)
Test [1] concerns SR leukemia. The conditions noted are these: 10 µM unless noted.
Test [2] deals with RPMI-8226 leukemia. The conditions noted are these: 10 µM.
Test [3] deals with OVCAR-8 ovarian. As to conditions: 10 µM unless noted.
Test [4] has as its system OVCAR-5 ovarian. As to conditions: 10 µM unless noted.
Test [5] relates to OVCAR-4 ovarian. The conditions noted are these: 10 µM unless noted.
The test system of test [6] is SK-OV-3 ovarian. The conditions noted are these: 10 µM.
Test [7] deals with IGROV1 ovarian. The conditions noted are these: 10 µM unless noted.
The subject of test [8] is OVCAR-3 ovarian. As to conditions: 10 µM unless noted.
Test [9] relates to HS 578T breast. As to conditions: 10 µM unless noted.
In test [10] the test system is NCI/ADR-RES ovarian. The conditions noted are these: 10 µM unless noted.

This is part of a sample that, as a whole, favours compounds with a hit. Of some 83,000 tested, about 20% had one in any assay.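 Single-concentration screen, 48 h exposure, 96-well plates. Endpoint: percent growth. Below 10 = active.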 Values without a mark were called inactive. Calls of active or inactive are those of the source.

For the molecule `O=C1/C(=C/c2ccc(F)cc2)CN(Cc2cn(CCNc3ccnc4cc(Cl)ccc34)nn2)C/C1=C\c1ccc(F)cc1`, the growth in test [1] is -23.7% (active); in [2] it was -31% (active); in test [3], -5.64% (active); in test [4] it was -57.6% (active); in test [5] it was 23.3%; in test [6] it was -27.1% (active). In addition, the growth in [7] was 0.407% (active); in test [8], -39.7% (active); in [9], 18.2%; in test [10], 4.23% (active).
Take `Nc1nc2c(s1)CCc1c-2c(Br)n(Cc2ccccc2)c1Br`: the growth is 20.8% in [1]; 51.7% in test [2]; 74.3% in test [3]; 105% in test [4]; 81.8% in test [5]; 108% in [6]. Further, the growth was 104% in test [7], 52.5% in test [8], 96.9% in test [9] and 89.7% in test [10].
For the molecule `COc1cc(CNCCCN2C(=O)c3ccc4c5c(ccc(c35)C2=O)C(=O)N(CCCNCc2cc(OC)c(OC)c(OC)c2)C4=O)cc(OC)c1OC`, the growth was -3.1% (active) in [1]; -18.5% (active) in test [2]; -52% (active) in test [3]; -67.7% (active) in test [4]; -97% (active) in test [5]; -59.6% (active) in [6]. Moreover, the growth in test [7] was -51.2% (active); in test [8], -27.7% (active); in [9] it was -34.1% (active); in test [10], 71.1%.
On to `Cc1c(C)n(CC(O)CNC2CCCCC2C)c2ccccc12` (stereo not given), for which the growth is 1.95% (active) in test [1]; -10.6% (active) in test [2]; 4.94% (active) in test [3]; -58.8% (active) in test [4]; -26.2% (active) in test [5]; 52.9% in [6]. Besides, the growth in test [7] is -73.1% (active); in test [8], -89.8% (active); in [9] it was 28.3%; in [10] it was 3.85% (active).
Consider `O=C1NC(=O)C(CSc2ccccc2)(c2ccccc2)N1` (stereo not given), for which the growth in test [1] was 89.9%; in test [2], 100%; in test [3], 99.3%; in test [4] it was 107%; in test [5], 111%; in test [6], 101%. Also, the growth in test [7] is 80.4%; in [8] it was 124%; in [9], 106%; in test [10] it was 99.9%.
For the molecule `C=CC(=O)N1CC2(CC(n3nc(-c4ccc(Oc5ccccc5)cc4)c4c(N)ncnc43)C2)C1`, the growth in test [1] was 31.5%; in test [2], 41%; in test [3] it was 28.7%; in [4], 54.8%; in test [5] it was 27.4%; in test [6], 5.31% (active). Also, the growth is 10.7% in test [7], 30.9% in test [8], -11.6% (active) in [9] and 41.6% in [10].
For the molecule `CN1CCN(C(=O)OCCOCCOC(=O)N2CCN(C)CC2)CC1`, the growth was 95% in test [1]; 81% in test [2]; 102% in test [3]; 104% in test [4]; 106% in test [5]; 117% in test [6]. The growth in test [7] is 132%; in [8], 117%; in test [9], 111%; in test [10], 96.3%.
As to `C=CC[P+](c1ccccc1)(c1ccccc1)c1ccccc1`, the growth is 35.7% in [1]; 6.29% (active) in test [2]; 45.8% in test [3]; 77% in [4]; 46% in [5]; 70.8% in test [6]. The growth in [7] was 73.2%; in test [8], 32%; in test [9] it was 79.4%; in test [10], 112%.
On to `COc1cc2nc(N3CCC[C@H](NC4=CC(=O)c5ccccc5C4=O)C3)nc(N)c2cc1OC`, for which the growth in test [1] is -20.1% (active); in test [2], -50.1% (active); in test [3] it was -57.2% (active); in test [4] it was 125%; in test [5], -88% (active); in test [6] it was 116%. Besides, the growth is -81.6% (active) in [7], -57.7% (active) in [8], -49.1% (active) in [9] and 29.4% in [10].
With `Cc1nn(-c2ccccc2)c2nc3nc4c(c(N)c3c(-c3ccc(Cl)cc3)c12)CCC4`, the growth in test [1] was -25.9% (active); in [2], 82.3%; in [3], 83%; in [4], 93.2%; in test [5], 101%; in test [6] it was 98.6%. Further, the growth is 84.5% in test [7], 111% in [8], 99.5% in test [9] and 95.2% in test [10].
In the case of `NC(=O)c1cc(Cl)ccc1NC(=O)COc1ccccc1`, the growth in [1] is 23%; in test [2], 44.5%; in test [3] it was 60.1%; in test [4], 80.5%; in test [5] it was 101%; in test [6] it was 62.8%. Also, the growth was 54.5% in test [7], 27.2% in test [8], 54.7% in [9] and 31.4% in test [10].
Take `O=C1NC(=S)S/C1=C\c1cccc([N+](=O)[O-])c1`: the growth in test [1] was 70.1%; in test [2] it was 62.8%; in [3], 101%; in [4], 96.9%; in [5] it was 88.5%; in test [6], 104%. The growth was 120% in test [7], 100% in test [8], 118% in [9] and 96.8% in test [10].
As to `Brc1ccc(SCN(CSc2ccc(Br)cc2)Cc2ccccc2)cc1`, the growth in test [1] was 34.6%; in test [2], 36.3%; in test [3], 74.4%; in test [4], 90.1%; in test [5] it was 75.5%; in test [6] it was 93.9%. In addition, the growth in test [7] was 35.6%; in test [8] it was 91.6%; in test [9], 88.1%; in test [10], 73.4%.

For the origin of these results see PubChem BioAssay (NCI).
